Laboratory results published in PubChem BioAssay (NCI).
This is part of a sample that, as a whole, favours compounds with a hit. Of some 83,000 tested, about 20% had one in any assay.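 Interpretation: 100, growth as untreated; towards 0, rising growth inhibition; 0, no net growth; 0 to -100, cell death. Compounds scoring below 10 were considered active.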 A number with no mark means an inactive call. Active and inactive are the calls of the source.

How the values were obtained:
Assay in all cases: NCI-60 one-dose screen, 48 h (100 = growth as untreated, 0 = no growth, -100 = all killed)
Details in all cases: 10 µM unless noted
[1] = tested on: HCT-15 colon
[2] = tested on: HT29 colon
[3] = tested on: SNB-75 CNS
[4] = tested on: SNB-19 CNS
[5] = tested on: U251 CNS
[6] = tested on: PC-3 prostate
[7] = tested on: SK-MEL-5 melanoma
[8] = tested on: UACC-62 melanoma
[9] = tested on: LOX IMVI melanoma
[10] = tested on: SK-MEL-2 melanoma
[11] = tested on: EKVX NSCLC
[12] = tested on: SN12C renal
[13] = tested on: UO-31 renal
[14] = tested on: TK-10 renal
[15] = tested on: ACHN renal
[16] = tested on: CAKI-1 renal
[17] = tested on: A498 renal
[18] = tested on: CCRF-CEM leukemia
[19] = tested on: MOLT-4 leukemia
[20] = tested on: SK-MEL-28 melanoma

Row | Compound | growth [1] | growth [2] | growth [3] | growth [4] | growth [5] | growth [6] | growth [7] | growth [8] | growth [9] | growth [10] | growth [11] | growth [12] | growth [13] | growth [14] | growth [15] | growth [16] | growth [17] | growth [18] | growth [19] | growth [20] [%]
1 | Cc1cc2cc3ccc(N(C)C)cc3nc2cc1N | 19.4% | -37.3% (active) | -11.5% (active) | -4.5% (active) | -2.3% (active) | 12.7% | -0.276% (active) | -27.5% (active) | -53.7% (active) | -20.2% (active) | -7.41% (active) | -26% (active) | 19.1% | 9.89% (active) | 0.143% (active) | 30.5% | -2.05% (active) | 5.51% (active) | – | –
2 | Cn1cc(CC2CC(=O)N(c3ccccc3)C2=O)sc1=NC(=O)c1ccccc1 (configuration not stated) | 101% | 103% | 82% | 100% | 102% | 95.5% | 101% | 93.3% | 102% | 106% | 95.1% | 103% | 83.5% | 102% | 101% | 94.7% | – | 108% | 106% | –
3 | Cc1cc2nc3c4cccc(O)c4n(CCN(C)C)c3nc2cc1C | 21.6% | 31.1% | 25.8% | 38.4% | 35.5% | 35.6% | 39.3% | 49.5% | 8.06% (active) | – | 42.2% | 29.6% | 6.09% (active) | 72.8% | 8.22% (active) | 13.2% | – | 27% | 6.01% (active) | 75.6
4 | NC(=O)Nc1ccc(-n2cnc3cc(-c4ccc(O)cc4)ccc32)cc1 | 97.8% | -7.1% (active) | 102% | 98.7% | 83.4% | 96% | 85.9% | 108% | 104% | – | 112% | 94% | 87.2% | 121% | 92% | 95.2% | – | 94.5% | 84.9% | 100
5 | COc1ccc(C(=O)/C=C/c2cc3ccccc3n3nnnc23)cc1 | 97.3% | 110% | 98.3% | 99.1% | 101% | 103% | 103% | 97.7% | 104% | 106% | 99.9% | 102% | 90.8% | 104% | 106% | 88.8% | – | 101% | 103% | –
6 | Cc1cccc(NC(=O)Nc2ccc(-n3cnc4cc(-c5ccc(O)cc5)ccc43)cc2)c1 | 18.8% | 28.4% | 69.2% | 28% | 26.5% | 31.2% | 14.4% | 27.3% | 30.6% | 18.1% | 35.8% | 23% | 27.2% | 21.8% | 16.1% | 35% | – | 17.8% | 13.1% | –
7 | O=C1OC(Cc2ccccc2)C1c1ccccc1 (configuration not stated) | 101% | 106% | 92.1% | 99.1% | 97.5% | 106% | 98.9% | 94.2% | 99.3% | – | 97.5% | 97.7% | 89% | 89.4% | 104% | 97% | – | 109% | 101% | 109
8 | CCNC(=O)Oc1ccc(/C(=C(\C)c2ccccc2)c2ccc(OCCCN(C)C)cc2)cc1 | 52.1% | 9.13% (active) | 90.9% | 88.3% | 66.3% | 73.3% | 80.9% | 76.1% | 67.1% | – | 84% | 81.1% | 55.4% | 84.5% | 98.1% | 84.3% | – | 82.7% | 65.8% | 58
9 | O=C(CSc1nc2sc3c(c2c(=O)n1-c1ccc(Cl)cc1)CCCC3)Nc1nc(-c2cccc(Br)c2)cs1 | 87.8% | 61.7% | 41.7% | 84.8% | 78.8% | 57.5% | 82.8% | 85.1% | 84.3% | 97% | 75% | 79.5% | 74.6% | 113% | 91.1% | 49% | – | 87.7% | 87.1% | –
10 | Cc1ccc(-c2csc(NC(=O)CSc3nc(-c4ccccc4)cc(=O)[nH]3)n2)cc1 | 94.5% | 102% | 96.1% | 87.5% | 92.2% | 86.5% | 87.4% | 70% | 96.5% | – | 90.9% | – | 76% | 108% | 91.7% | 90.7% | 97.8% | 88.8% | 74.2% | 97.5
11 | COc1ccc(NC(N)=NCCCOc2ccc(F)cc2)cc1 | 92.2% | 36.6% | 81.9% | 81.5% | 85.7% | 66.8% | 28% | 87.8% | 89.8% | – | 69% | 80.5% | 86.7% | 87.3% | 89.3% | 94% | – | 82.9% | 61% | 88.5
12 | CC(c1ccccc1)C(C(=O)c1ccccc1)c1ccccc1 (configuration not stated) | 107% | 75.4% | 63.9% | 91% | 96.3% | 94.8% | 98.5% | 94% | 82.3% | 85.1% | 98.5% | 88.5% | 119% | 66.2% | 48.9% | 89.2% | 93.3% | – | – | –
13 | N#CC(C#N)=Cc1cc2ccccc2nc1Oc1ccc(C(F)(F)F)cc1 | 85.1% | 100% | 84.2% | 93.2% | 91.2% | 51.5% | 94.7% | 78.4% | 76.4% | 103% | 84.1% | 91.9% | 43.8% | 114% | 88.7% | 67.7% | – | 0.288% (active) | 54.8% | –
14 | CC1(C)c2[nH]c3ccccc3c2C[C@]2(C)[C@H]3C(=O)C=C4[C@@H]5C[C@@](C)(C(N)=O)CC[C@]5(C)CC[C@@]4(C)[C@]3(C)CC[C@@H]12 | 65.8% | 56.3% | 89.3% | 78.6% | 70.4% | 42.1% | 72% | 70.6% | 83% | – | 68.4% | 72% | 42.6% | 70.5% | 76.7% | 82.8% | – | 66.7% | 32.6% | 93.3
15 | CCOC(=O)[C@@H](C)C[C@H](Cc1ccccc1)NC(=O)c1csc([C@@H](C[C@H](C(C)C)N(C)C(=O)[C@@H](NC(=O)[C@H]2C[C@H](O[Si](C)(C)C(C)(C)C)CCN2C)C(C)C)OC(C)=O)n1 | -6.05% [9.25 µM] (active) | -71.7% [9.25 µM] (active) | 7.94% [9.25 µM] (active) | 5.09% [9.25 µM] (active) | -17.3% [9.25 µM] (active) | 6.78% [9.25 µM] (active) | -14.5% [9.25 µM] (active) | 4.13% [9.25 µM] (active) | 4.27% [9.25 µM] (active) | -21.2% [9.25 µM] (active) | 24.1% [9.25 µM] | 3.13% [9.25 µM] (active) | 8.06% [9.25 µM] (active) | 12.1% [9.25 µM] | 5.74% [9.25 µM] (active) | 15.9% [9.25 µM] | – | 0.176% [9.25 µM] (active) | 1.33% [9.25 µM] (active) | –
16 | N#Cc1c(NC(=O)NCc2ccccc2)sc2c1CCCCC2 | 15.2% | 9.68% (active) | 22.8% | 28.2% | 24.8% | 28.7% | 17.6% | 18.9% | 26.4% | 39.1% | 39.3% | 30.3% | 46.7% | 41.1% | 43.4% | 29.8% | – | 14.7% | 18% | –
